Laboratory results reported in PubChem BioAssay AID588475 (Sanford-Burnham Center for Chemical Genomics, 2011).
The campaign covered roughly 350,000 compounds. About 2,100 (0.6%) were called active.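 The calls were made as follows: active = inhibition of the ligand-induced calcium signal above about 50% at the single tested concentration (limit read from the data); inactive = the rest.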 Only a selection was taken, and actives are over-represented in it overall.

Test: blockers of CRF-evoked CRF-R2/CRF-BP calcium response – cell-based, HEK293, calcium dye fluorescence, uHTS, primary screen (AID 588475)
Details: CRF-induced calcium fluorescence, at 11.8 µM, hits give high values

inhibition, active:
CCN(CC)C(=O)CSc1ncnc2c1cnn2-c1ccccc1 55.8%
CC(Nc1ccc([N+](=O)[O-])cc1[N+](=O)[O-])c1ccccc1 (stereo unspecified) 61.4%
O=C(Nc1cccc(F)c1)c1coc(=O)c(Br)c1 102%
O=C1c2cccc3c([N+](=O)[O-])ccc(c23)C(=O)N1CC1CCCO1 (stereo unspecified) 87.2%
Cc1ccccc1N1CCN(C2CCCN(C(=O)c3cn4c(C)cccc4n3)C2)CC1 (stereo unspecified) 53.6%
COCC(C)n1c(SCc2ccc(C(=O)OC)o2)nc2ccccc2c1=O (stereo unspecified) 51.9%
Cc1ccc(CNC(=O)c2cc(-c3ccccc3C)n(CC3CC(c4cccc([N+](=O)[O-])c4)=NO3)n2)cc1 (stereo unspecified) 78.1%
O=C(Cn1cnc([N+](=O)[O-])n1)NCCc1ccccc1 67.5%
O=C(c1[nH]ncc1-c1ccc(Cl)cc1)C1CO1 (stereo unspecified) 98.5%

inhibition, inactive:
CCn1nc(C)c(NC(=O)/C=C/c2ccc(OC)c(COc3ccc(Br)cc3)c2)c1C 30.8%
NC(=O)CSC1=Nc2ccccc2C2=NC(CCC(=O)NCc3ccc(F)cc3)C(=O)N12 (stereo unspecified) 15.6%
COC(C[C@@H](O)C[C@H](O)[C@H](C)OCc1ccccc1)OC 10.3%
CCCC(O)(CCC)C(=O)NN(C(=O)CCl)c1cccc(C)c1 4.46%
CC1=C(C(=O)N(C)C)C(c2ccccc2OC(F)F)NC(=O)N1 (stereo unspecified) -0.09%
COc1ccc(CC(NC(C)=O)C(=O)NC2CCN(C(=O)c3ccc(Cl)cc3)CC2)cc1 (stereo unspecified) 13.1%
CC1=C(C(N)=O)C(c2sccc2C)n2nnnc2N1 (stereo unspecified) -23.7%
CN1CCOC1c1ccc(C2OCCN2C)cc1 (stereo unspecified) 4.93%
COc1cccc(CNC(=O)CCC2CCCN(C(=O)c3ccoc3C)C2)c1 (stereo unspecified) -2.45%
Cc1cc(C)c(C#N)c(SCS(=O)c2ccc(C(C)(C)C)cc2)n1 (stereo unspecified) 1.43%
CCC(C)N(C(=O)CSc1ncnc2c1cnn2-c1ccccc1)C1CCS(=O)(=O)C1 (stereo unspecified) -8.13%
O=C(OCC(=O)N1CCc2ccccc21)c1ccc([N+](=O)[O-])cc1 -3.17%
COc1ccc(Cl)cc1NC(=O)CN(C)C(=O)c1cc2ccccc2cc1OC 9.16%
O=C(CCN1C(=O)c2ccccc2C1=O)Nc1cccc(F)c1 -0.74%
Cc1c(Br)ccc(NC(=O)COc2ccccc2C(N)=O)c1C -2.05%
Cc1cc(NC(=O)CN2C(=O)NC(CCc3ccccc3)C2=O)no1 (stereo unspecified) 5.91%
COc1ccccc1NC(=O)CC(NCCN(C)C)C(=O)O (stereo unspecified) 3.95%
CCOc1cc(/C=N/NC(=O)OC)ccc1OCCSc1ccc(Cl)cc1 -13.1%
O=C(NCc1ccncc1)c1cccc(NS(=O)(=O)c2ccc(F)c(F)c2)c1 -1.96%
COCCCNC(=O)c1ccc(CNS(=O)(=O)c2ccc(NC(C)=O)cc2)cc1 -2.43%
COc1ccc(C2(c3ccc(OC)cc3)NC(=O)N(CC(=O)Nc3cc(C)on3)C2=O)cc1 -31.2%
COc1ccc(CCN=C2SCC(=O)N2Cc2ccccc2)cc1OC 7.2%
COc1ccc(CC(=O)OC(C)C(=O)Nc2ccc(S(N)(=O)=O)cc2)cc1 (stereo unspecified) -1.19%
S=C(NCc1cccs1)Nc1ccc(Cl)cc1 8.34%
O=C1CCC(CCC(=O)N2CCCC(C(=O)c3ccc(Cl)cc3)C2)=NN1 (stereo unspecified) -7.3%
CC1CC(C)CN(C(=O)CCNC(=O)Cn2cnc3ccccc3c2=O)C1 (stereo unspecified) -2.21%
C/C(=N/NC(=O)CSc1ccccn1)c1ccc([N+](=O)[O-])cc1 1.41%
CCOP(=O)(OCC)C(Nc1ccc([N+](=O)[O-])cc1)c1ccc(Cl)cc1 (stereo unspecified) 40.7%
CCN(C(=O)CSc1ncnc2c1cnn2-c1ccccc1)C1CCS(=O)(=O)C1 (stereo unspecified) 4.09%
O=C(NNC(=O)c1ccccc1O)c1ccccc1O 24.2%
O=C(CN1CCOC1=O)N1CCCC(Nc2ccc(F)c(F)c2)C1 (stereo unspecified) 0.32%
Cc1ccccc1-n1c(SCC(=O)Nc2cccc3ccccc23)nc(O)cc1=O -4.41%
